27 molecules from the supplement of paper PMC10037445 can be followed below.

The test system of assay [1] is RAW-Dual. The assay can be described thus: NF-kB SEAP reporter activity, fold change vs agonist alone; cytotoxicity flag (confluency mask): not cytotoxic; higher = enhanced NF-kB activity. In a few lines:
(§1)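 Reporter activity is given as fold change relative to agonist-alone wells. To measure it, 50 nL of library stock was pin-tooled onto RAW-Dual macrophages (50,000 cells/well, DMEM, 384-well plates), a PRR agonist followed 1 h later, and cells stayed at 37 °C, 5% CO2. Twenty hours on, supernatant was assayed for IRF (QuantiLuc luminescence) and NF-κB (QuantiBlue, 620 nm absorbance), and wells under 70% of agonist-control IncuCyte confluency in both mask sets were marked cytotoxic.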

Assay [2] deals with RAW-Dual. In words: NF-kB SEAP reporter activity, fold change vs agonist alone; higher = enhanced NF-kB activity. In outline:
as §1

The subject of assay [3] is RAW-Dual. The assay can be described thus: NF-kB SEAP reporter activity, fold change vs agonist alone; cytotoxicity flag (confluency mask): cytotoxic (confluency <70% of control); higher = enhanced NF-kB activity. In a few lines: as §1
Setting [4] is: agonist: ODN 1826 (TLR9) 0.5 ug/mL.
[5] abbreviates: agonist: Pam2CSK4 (TLR2/6) 0.1 ug/mL.
The mark [6] stands for this setting: agonist: Pam3CSK4 (TLR2/1) 0.1 ug/mL.
Setting [7] is: library stock concentration (final ~1000-fold dilution): .1 mM, cytotoxicity flag (confluency mask): not cytotoxic, agonist: Imiquimod (TLR7) […].
The mark [8] stands for this setting: library stock concentration (final ~1000-fold dilution): .1 mM, cytotoxicity flag (confluency mask): not cytotoxic, agonist: MPLA (TLR4) […].
Where [9] appears, read: library stock concentration (final ~1000-fold dilution): 10 mM, cytotoxicity flag (confluency mask): not cytotoxic, agonist: MPLA (TLR4) […].
The mark [10] stands for this setting: library stock concentration (final ~1000-fold dilution): 10 mM, cytotoxicity flag (confluency mask): not cytotoxic, agonist: Imiquimod (TLR7) […].
Where [11] appears, read: library stock concentration (final ~1000-fold dilution): 10 mM, cytotoxicity flag (confluency mask): cytotoxic (confluency <70% of control), agonist: Imiquimod (TLR7) […].
The mark [12] stands for this setting: library stock concentration (final ~1000-fold dilution): 10 mM, cytotoxicity flag (confluency mask): cytotoxic (confluency <70% of control), agonist: MPLA (TLR4) […].

Whole data set: some 2,900 compounds, median “NF-kB SEAP reporter activity, fold change vs agonist alone” near 0.99, cut for the highest 2% near 2.6. This excerpt belongs to a sample that is enriched for the highest values.

On to `Cc1cc(-c2ccnc3cc(O)ccc23)ccc1O` (library stock concentration (final ~1000-fold dilution): .1 mM), for which the “NF-kB SEAP reporter activity” value in assay [1] (agonist: LPS (TLR4) 0.1 ug/mL) is 3.3; in assay [1] (setting [4]), 1.31; in assay [1] (setting [5]) it was 1.32; in assay [1] (setting [6]), 1.41.
With `Cc1cc(-c2ccnc3cc(O)ccc23)ccc1O`, the “NF-kB SEAP reporter activity” value in assay [2] (setting [7]) is 1.38; in assay [2] (setting [8]) it was 2.06.
For the molecule `COc1ccc2c(-c3ccc(O)c(C)c3)ccnc2c1` (library stock concentration (final ~1000-fold dilution): .1 mM), the “NF-kB SEAP reporter activity” value in assay [1] (agonist: LPS (TLR4) 0.1 ug/mL) was 1.1; in assay [1] (setting [4]) it was 1.07; in assay [1] (setting [5]) it was 0.664; in assay [1] (setting [6]) it was 0.85.
Regarding `COc1ccc2c(-c3ccc(O)c(C)c3)ccnc2c1`, the “NF-kB SEAP reporter activity” value in assay [2] (setting [7]) was determined as 0.339; in assay [2] (setting [8]) it was 1.1.
Turning to `CC(NCc1ccc(OCc2cccc(F)c2)cc1)C(N)=O` (stereo not given), the “NF-kB SEAP reporter activity” value in assay [2] (setting [9]) amounted to 1.07.
`CC(NCc1ccc(OCc2cccc(F)c2)cc1)C(N)=O` (stereo not given) (library stock concentration (final ~1000-fold dilution): 10 mM): the “NF-kB SEAP reporter activity” value in assay [1] (agonist: LPS (TLR4) 0.1 ug/mL) was determined as 1.32; in assay [1] (setting [4]), 0.933; in assay [1] (setting [5]), 1.16; in assay [1] (setting [6]), 0.745.
For `Nc1cc(C(F)(F)F)c(-c2cc(N3CCOCC3)nc(N3CCOCC3)n2)cn1`, the “NF-kB SEAP reporter activity” value is 1.71 in assay [2] (setting [10]) and 1.63 in assay [2] (setting [9]).
As for `Nc1cc(C(F)(F)F)c(-c2nc(N3CCOCC3)nc(N3CCOCC3)n2)cn1`, the figures for the “NF-kB SEAP reporter activity” value in assay [2] (setting [10]) and in assay [2] (setting [9]) were 0.783 and 1.11, respectively.
Take `Nc1cc(C(F)(F)F)c(-c2cc(N3CCOCC3)nc(N3CCOCC3)n2)cn1` (library stock concentration (final ~1000-fold dilution): 10 mM): the “NF-kB SEAP reporter activity” value came to 2.59 in assay [1] (agonist: LPS (TLR4) 0.1 ug/mL), 2.07 in assay [1] (setting [4]), 1.49 in assay [1] (setting [5]) and 0.904 in assay [1] (setting [6]).
`FC(F)c1nc2ccccc2n1-c1nc(N2CCOCC2)nc(N2CCOCC2)n1`: the “NF-kB SEAP reporter activity” value was determined as 1.77 in assay [2] (setting [10]) and 1.32 in assay [2] (setting [9]).
Take `Nc1cc(C(F)(F)F)c(-c2nc(N3CCOCC3)nc(N3CCOCC3)n2)cn1` (library stock concentration (final ~1000-fold dilution): 10 mM): the “NF-kB SEAP reporter activity” value is 0.943 in assay [1] (agonist: LPS (TLR4) 0.1 ug/mL), 0.711 in assay [1] (setting [4]), 0.402 in assay [1] (setting [5]) and 0.503 in assay [1] (setting [6]).
For `FC(F)c1nc2ccccc2n1-c1nc(N2CCOCC2)nc(N2CCOCC2)n1` (library stock concentration (final ~1000-fold dilution): 10 mM), in that order: 2.13, 0.832, 0.936 and 0.767.
For `COc1cc2ncnc(Nc3ccc(F)c(Cl)c3)c2cc1OCCCN1CCOCC1.Cl`, the “NF-kB SEAP reporter activity” value in assay [2] (setting [9]) was determined as 1.29.
Turning to `COc1cc2ncnc(Nc3ccc(F)c(Cl)c3)c2cc1OCCCN1CCOCC1.Cl` (library stock concentration (final ~1000-fold dilution): 10 mM), the “NF-kB SEAP reporter activity” value in assay [1] (agonist: LPS (TLR4) 0.1 ug/mL) turned out to be 1.23; in assay [1] (setting [4]), 0.277; in assay [1] (setting [5]) it was 0.967; in assay [1] (setting [6]) it was 0.737.
As to `CN1C(=O)c2sccc2N(C)c2nc(Nc3ccc(S(N)(=O)=O)cc3)ncc21` (library stock concentration (final ~1000-fold dilution): 10 mM), the “NF-kB SEAP reporter activity” value came to 5.75 in assay [1] (agonist: LPS (TLR4) 0.1 ug/mL), 3.02 in assay [1] (setting [4]), 1.22 in assay [1] (setting [5]) and 2.56 in assay [1] (setting [6]).
For `Nc1nc(Nc2ccc(S(N)(=O)=O)cc2)nn1C(=O)c1c(F)cccc1F`, the figures for the “NF-kB SEAP reporter activity” value in assay [2] (setting [11]) and in assay [2] (setting [12]) were 1.97 and 1.36, respectively.
As for `CN1CCN(Cc2ccc(Nc3ncc(Cl)c(Nc4ccccc4S(=O)(=O)N(C)C)n3)cc2)CC1`, the “NF-kB SEAP reporter activity” value turned out to be 1.37 in assay [2] (library stock concentration (final ~1000-fold dilution): 2 mM, cytotoxicity flag (confluency mask): cytotoxic (confluency <70% of control), agonist: Imiquimod (TLR7) […]) and 0.961 in assay [2] (library stock concentration (final ~1000-fold dilution): 2 mM, cytotoxicity flag (confluency mask): cytotoxic (confluency <70% of control), agonist: MPLA (TLR4) […]).
As to `CN1CCN(Cc2ccc(Nc3ncc(Cl)c(Nc4ccccc4S(=O)(=O)N(C)C)n3)cc2)CC1` (library stock concentration (final ~1000-fold dilution): 2 mM), the “NF-kB SEAP reporter activity” value in assay [3] (agonist: LPS (TLR4) 0.1 ug/mL) came to 0.331; in assay [3] (setting [4]), 1.3; in assay [3] (setting [5]) it was 0.245; in assay [3] (setting [6]), 1.08.
For the molecule `Nc1nc(Nc2ccc(S(N)(=O)=O)cc2)nn1C(=O)c1c(F)cccc1F` (library stock concentration (final ~1000-fold dilution): 10 mM), the “NF-kB SEAP reporter activity” value came to 0.637 in assay [3] (agonist: LPS (TLR4) 0.1 ug/mL), 1.29 in assay [3] (setting [4]), 0.632 in assay [3] (setting [5]) and 0.864 in assay [3] (setting [6]).
Take `CN1C(=O)c2sccc2N(C)c2nc(Nc3ccc(S(N)(=O)=O)cc3)ncc21`: the figures for the “NF-kB SEAP reporter activity” value in assay [2] (setting [10]) and in assay [2] (setting [9]) were 1.86 and 2.45, respectively.
As for `COC(=O)c1ccc(O)c(O)c1`, the “NF-kB SEAP reporter activity” value in assay [2] (setting [10]) turned out to be 0.731; in assay [2] (setting [9]), 1.17.
On to `COC(=O)c1ccc(O)c(O)c1` (library stock concentration (final ~1000-fold dilution): 10 mM), for which the “NF-kB SEAP reporter activity” value came out at 0.81 in assay [1] (agonist: LPS (TLR4) 0.1 ug/mL), 0.654 in assay [1] (setting [4]), 0.603 in assay [1] (setting [5]) and 0.553 in assay [1] (setting [6]).
Consider `Cn1cc(C2=C(c3ccc(Cl)cc3Cl)C(=O)NC2=O)c2ccccc21` (library stock concentration (final ~1000-fold dilution): 10 mM), for which the “NF-kB SEAP reporter activity” value in assay [1] (agonist: LPS (TLR4) 0.1 ug/mL) was determined as 3.23; in assay [1] (setting [4]), 2.04; in assay [1] (setting [5]) it was 1.49; in assay [1] (setting [6]), 2.34.
For the molecule `Cn1cc(C2=C(c3cccc(N)c3)C(=O)NC2=O)c2ccccc21`, the “NF-kB SEAP reporter activity” value amounted to 1.55 in assay [2] (setting [10]) and 1.7 in assay [2] (setting [9]).
Turning to `CS(=O)(=O)O.Cn1cc(C2=C(c3cn(CCCSC(=N)N)c4ccccc34)C(=O)NC2=O)c2ccccc21` (library stock concentration (final ~1000-fold dilution): 10 mM), the “NF-kB SEAP reporter activity” value in assay [3] (agonist: LPS (TLR4) 0.1 ug/mL) was determined as 0.173; in assay [3] (setting [4]), 0.185; in assay [3] (setting [5]) it was 0.0599; in assay [3] (setting [6]), 0.138.
In the case of `Cn1cc(C2=C(c3cccc(N)c3)C(=O)NC2=O)c2ccccc21` (library stock concentration (final ~1000-fold dilution): 10 mM), the “NF-kB SEAP reporter activity” value in assay [1] (agonist: LPS (TLR4) 0.1 ug/mL) came out at 1.83; in assay [1] (setting [4]), 2.18; in assay [1] (setting [5]), 1.59; in assay [1] (setting [6]), 2.2.
Consider `CS(=O)(=O)O.Cn1cc(C2=C(c3cn(CCCSC(=N)N)c4ccccc34)C(=O)NC2=O)c2ccccc21`, for which the results for the “NF-kB SEAP reporter activity” value in assay [2] (setting [11]) and in assay [2] (setting [12]) were 0.13 and 0.222, respectively.
